GPR151 ag – activators of human GPR151. 650,000 tested, 1% active. activation, % at 11.2 µM. Q8TDV0. AID 1508602. PathHunter beta-arrestin GPR151 cells, luminescence; in the data active means activation above about 4.9%
Target sequence (Q8TDV0 whole entry, looked up): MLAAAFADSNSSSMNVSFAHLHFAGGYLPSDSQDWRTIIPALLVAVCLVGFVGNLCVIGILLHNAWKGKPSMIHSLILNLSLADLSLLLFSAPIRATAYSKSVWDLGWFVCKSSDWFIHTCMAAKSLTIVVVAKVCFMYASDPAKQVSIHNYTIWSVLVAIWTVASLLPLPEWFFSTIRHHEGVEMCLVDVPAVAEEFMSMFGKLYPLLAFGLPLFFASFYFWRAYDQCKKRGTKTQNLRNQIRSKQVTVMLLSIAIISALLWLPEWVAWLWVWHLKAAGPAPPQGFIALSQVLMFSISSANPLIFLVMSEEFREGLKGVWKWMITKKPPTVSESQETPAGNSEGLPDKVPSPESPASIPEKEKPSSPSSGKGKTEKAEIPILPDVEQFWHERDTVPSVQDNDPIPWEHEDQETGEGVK
TEAD-YAP block – TEAD-YAP interaction inhibition. HEK-TIYL cells, TEAD-Gal4/YAP UAS-luciferase luminescence. inhibition, % at 9.12 µM. 640,000 tested, 1.4% active; in the data active means inhibition above about 32%
MITF inh – human MITF inhibition, primary screen; O75030; AlphaScreen MITF homodimerization, bead proximity signal; inhibition, % at 2.6 µM; 650,000 tested, 0.91% active; in the data active means inhibition above about 50%
FBW7 activator – human FBW7 E3 ligase activation, primary screen. Q969H0. AlphaScreen FBW7–phospho-cyclin E peptide binding, activator screen. normalized activity (activation), % at 26.1 µM. 650,000 tested, 0.13% active. AID 1259310; in the data active means normalized activity above about 1.9%;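 further: purified mutant Fbw7 with reduced substrate affinity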
MITF inh conf – confirmation of human MITF inhibitors. shares compounds with MITF inh. AlphaScreen MITF homodimerization, biotin/His-MITF beads. inhibition, % at 2.6 µM. 4,700 tested, 16% active. AID 1259372;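 active means inhibition above a cutoff derived from the DMSO control wells, cut at about 28% in these data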;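 further: inhibitors lower the bead chemiluminescence by keeping MITF from dimerizing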
AlphaScreen DR – AlphaScreen optical interference, dose response counter-screen | AlphaScreen optical interference counterscreen, cell-free | shares compounds with MITF inh | 480 tested, 6% active | IC50, µM | AID 1259373; call rule not given here
AlphaScreen intf2 – AlphaScreen optical interference, counter-screen. shares compounds with MITF inh. LysRS AlphaScreen counterscreen, signal interference, triplicate. inhibition, % at 2.6 µM. 4,700 tested, 7.6% active. AID 1259376;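 active means inhibition above a cutoff derived from the DMSO control wells, cut at about 30% in these data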
Numbers stand for hits; – = inactive; · = no result given. This is a sample that favours compounds with a hit; in the whole collection about 3.5% have one here.

SMILES	GPR151 ag	TEAD-YAP block	MITF inh	FBW7 activator	MITF inh conf	AlphaScreen intf2	others
CCCCC(CCCC)(Nc1ccc(F)c(F)c1)C(=O)NNc1ccccc1	–	–	61	–	–	–
CCCCSc1nnc2c(n1)OC(c1ccc(OC(C)=O)c(Cl)c1)N(C(C)=O)c1ccccc1-2 (configuration not stated)	–	–	–	–	·	·
O=C(c1ccncc1)N1CCN(Cc2ccco2)CC1	–	–	75.6	–	–	–
COc1ccc(C(=O)OCC(=O)c2cc(C)n(CC(F)(F)F)c2C)cc1[N+](=O)[O-]	–	–	–	–	·	·
COc1ccc(CCNc2nc(Nc3ccc(C(F)(F)F)cc3)nc3nc[nH]c23)cc1	–	–	–	–	·	·
CN(CCc1ccccn1)Cc1cccc(Br)c1	–	–	–	–	·	·
COc1ccc(OC)c(CN2CCN(Cc3ccccc3Cl)CC2)c1	–	–	76.5	–	–	–
FC(F)(F)c1ccccc1CN1CCC(N2CCCC2)CC1	–	–	57	–	–	–
COc1ccc(-c2nc(C)cc(Nc3ccc(Oc4ccccc4)cc3)n2)cc1	–	–	–	–	·	·
c1coc(CN2CCN(Cc3ccncc3)CC2)c1	–	–	–	–	·	·
COc1ccc(CN2CCCCCC2)cc1	–	–	–	–	·	·
COc1ccccc1N1CCN(C(=O)CSc2nc3ccccc3c(=O)n2NC(=O)Cc2ccccc2)CC1	–	–	–	–	·	·
Cc1ccc(OCCN(C)C)c([N+](=O)[O-])c1	–	–	51	–	–	–
CC(C)CC(=O)N1CCN(Cc2ccco2)CC1	–	–	58	–	–	–
COc1cc(OC)cc(C(=O)N2CCN(Cc3ccc(Cl)cc3)CC2)c1	–	–	58	–	–	–
COc1ccc(NC(=O)c2nn3c(c2Br)NC(c2ccc(Br)o2)CC3C(F)(F)F)cc1OC (configuration not stated)	–	–	–	–	·	·
CN=c1scc(C)n1/N=C/c1ccc(O)c(O)c1O	–	–	–	–	·	·
Cc1cc(=O)[nH]c(NCCc2ccccc2)n1	–	–	–	–	·	·
CCCCOc1ccc(-c2cc(C(=O)NN)c3ccccc3n2)cc1	–	–	–	–	·	·
N#Cc1c(SCc2cccc(F)c2)nsc1SCc1cccc(F)c1	–	–	–	–	·	·
CCn1c2ccccc2c2cc(CN3CCN(C(=O)c4cccnc4)CC3)ccc21	–	–	58	–	–	–
CC(C(=O)N1CCN(Cc2ccccc2)CC1)N(c1ccc(Cl)cc1)S(C)(=O)=O (configuration not stated)	–	–	83.0	–	–	–
COCCCNC(=O)CSc1nc(Nc2ccc3c(c2)OCO3)c2ccccc2n1	–	–	–	–	·	·
c1ccc(CN2CCN(Cc3ccncc3)CC2)cc1	–	–	80	–	–	–
CC(C)COc1ccc2c(c1)Sc1ccccc1N2CCN(C)C	–	–	54	–	–	–
SMILES	GPR151 ag	TEAD-YAP block	MITF inh	FBW7 activator	MITF inh conf	AlphaScreen intf2	others
O=C(COC(=O)C1COc2ccccc2O1)c1ccc(OC(F)F)cc1 (configuration not stated)	–	–	–	–	·	·
COc1ccc(CCn2c(SCC(=O)Nc3ccc(C)c(Cl)c3)nc3ccccc3c2=O)cc1OC	–	–	–	–	·	·
Cc1nc(N2CCOCC2)c2ccsc2n1	–	–	82	–	–	–
C=C1C(C(=O)NCc2ccco2)C1C(=O)NCc1ccco1 (configuration not stated)	–	–	63	–	67	–	AlphaScreen DR=–
COCCCNc1ccc([N+](=O)[O-])cc1C(=O)Nc1cccc(C)n1	–	–	52	–	–	–
C=CCNC(=O)COC(=O)c1cc(-c2ccco2)nc2ccccc12	–	–	57	–	65	–	AlphaScreen DR=–
CCc1ccc(CN2CCN(Cc3cccc(Oc4ccccc4)c3)CC2)cc1	–	–	67	–	–	–
C[C@@H]1NC(=O)[C@@H]2C[C@H](NC(=O)c3ccc(F)cc3)CN2C1=O	–	–	–	–	·	·
Cc1cc(C)c2nc(/N=C/c3cc([N+](=O)[O-])cc([N+](=O)[O-])c3O)sc2c1	–	–	–	–	·	·
CS(=O)(=O)N1CCN(C2CCCCC2)CC1	–	–	58.2	–	–	–
CC1(C)CC(=O)C=C(NCCN2CCN(C(=O)Nc3ccc(Cl)c(Cl)c3)CC2)C1	–	–	73	–	–	–
O=[N+]([O-])c1nn(-c2ccc(Cl)cc2)n(O)c1=Nc1ccc(Cl)cc1	–	–	–	–	·	·
CCOC1=CC(c2ccc3c(c2)OCO3)CC(=O)c2c(C)oc(C)c21 (configuration not stated)	–	–	57	–	42	–	AlphaScreen DR=–
CCOCc1ccc(O)c2ncccc12	–	88	98	–	82	101
CC(C)[C@H]1CN(Cc2ccccc2F)CCN1C(=O)c1ccncc1	–	–	–	–	·	·
Oc1ccc2c(c1)C1CCCC1(N1CCOCC1)O2 (configuration not stated)	–	–	70	–	73	–	AlphaScreen DR=–
Cc1ccc(CN2CCN(CCCc3ccccc3)CC2)cc1	–	–	66	–	–	–
CCOc1ccc(NC(=O)COC(=O)C2CC(=O)N(c3ccc(C)cc3)C2)cc1 (configuration not stated)	–	–	–	–	·	·
COc1ccc(C(CC(=O)O)NC(=O)OC(C)(C)C)cc1 (configuration not stated)	–	–	–	–	·	·
O=c1c2ccccc2ncn1Cc1ccccc1Cn1cnc2ccccc2c1=O	–	–	–	–	·	·
C/C=C/c1ccc(OCCOCCNC(C)CC)c(OC)c1 (configuration not stated)	–	–	70.3	–	–	–
CCc1ccc(-c2cc(C(=O)Nc3cc(C(=O)OC)cc(C(=O)OC)c3)c3ccccc3n2)cc1	–	–	52.7	–	–	–
COc1ccc(CN2CCN(C(=O)c3ccncc3)CC2)c(OC)c1OC	–	–	51.3	–	–	–
CCOC(=O)C1=C(C)NC2=C(C(=O)C(C(=O)OCC)C(c3ccc(OC)cc3)C2)C1c1cc(OC)ccc1OC (configuration not stated)	–	–	116	–	–	–
O=C(CNC1CCCCCC1)Nc1ccc(CN2CCCCC2)cc1	–	–	67.1	–	–	–
COc1cccc(OC)c1C(=O)n1nc(C)cc1C	–	–	–	–	·	·
COc1ccc(NC(=O)CNCCN2CCOCC2)cc1	–	–	93	–	–	–
COc1cc(CN2CCN(Cc3ccccn3)CC2)cc(OC)c1OC	–	–	79	–	–	–
Cc1ccc(/C=C/C(=O)Nc2ccccc2Cl)o1	–	–	52	–	–	–

Bioassay records: PubChem BioAssay, The Scripps Research Institute Molecular Screening Center
